# Assay results from PubChem BioAssay (NCATS).
# Results filed as inconclusive are left out. Entries that show only a call come without a potency. Calls of active or inactive are those of the source. Calls come from the whole dose curve; as a rule, active = well fitted cell-killing curve with a large enough effect; inconclusive = small, poorly fitted or top-dose-only effect; inactive = flat fitted curve, though single readings scatter.
# Test: Cell Viability - LYMP2-017 (AID 972); note: nearly all actives have a fitted effect of over 55% in size
# Details: LYMP2-017 lymphoblastoid cell viability; series mostly up to 92.2 µM
# Excerpt: NIH Chemical Genomics Center [NCGC]
# NIH Molecular Libraries Screening Centers Network [MLSCN]
# National Institutes of Environmental Health Sciences [NIEHS]
# National Toxicology Program [NTP]
# We have developed a 1536-well cell-based assay for quantitative high throughput screening (qHTS) against a number of cell lines to determine in vitro cytotoxicity of small molecules. This particular assay uses a human lymphoblastoid cell line (LYMP2-017) purchased from Coriell Institute for Medical Research.
# NCGC Assay Protocol Summary:
# The CellTiter-Glo luminescent cell viability assay (Promega) is a homogeneous method to measure the number of viable cells in culture. The end point readout of this assay is based on quantitation of intracellular ATP, an indicator of metabolic activity, using the luciferase reaction. Luciferase catalyzes the oxidation of beetle Luciferin to oxyluciferin and light in the presence of ATP. The luminescent signal is proportional to amount of ATP present.
# Using the CellTiter-Glo luminescent cell viability assay, the amount of cellular ATP was measured in the lymphoblastoid cell line with complete culture medium following compound treatment for 24 hours. The assay was performed in opaque white Kalypsys 1536-well plates. In the screen, tetraoctylammonium bromide was used as positive control. Library compounds were measured for their ability to cause acute toxicity in the cell line, as reflected by a decrease in intracellular ATP levels, in a concentration-dependent manner. […] AC50 values were determined from concentration-response data modeled with the standard Hill equation.
# qHTS protocol for CellTiter Glo lymphoblastoid cellular assay
# [Step] [Parameter] [Value] [Description]
# 1. Reagent; 5 uL; 2500 lymphoblastoid cells/well
# 2. Time; 5 hr; 37 C incubation
# 4. Controls; 23 nL; Tetraoctylammonium bromide 6.4pM to 92 uM
# 5. Time; 24 hr; 37 C incubation
# 6. Reagent; 5 uL; CellTiter Glo reagent
# 7. Time; 30 min; Room Temperature
# 8. Detection; Luminescence; Viewlux plate reader
# Keywords: cell viability, cytotoxicity, lymphoblastoid cell line, luminescence, NTPHTS, NTPHTS_NCGC, NIEHS, DSSTox, MLSMR, MLSCN, NIH Roadmap, qHTS, NCGC
# Potency is the fitted concentration of half-maximal effect.
row,Compound,Potency
1,Cc1ncc([N+](=O)[O-])n1CCO,inactive
2,NC(N)=NC(N)=NCCc1ccccc1,inactive
3,Cc1cc(NS(=O)(=O)c2ccc(N)cc2)no1,inactive
4,CCc1cc(C(N)=S)ccn1,inactive
5,CC1=NN(c2ccccc2)C(=O)C1,inactive
6,Cc1noc(NS(=O)(=O)c2ccc(N)cc2)c1C,inactive
7,O=C(O)c1cc(=O)[nH]c(=O)[nH]1,inactive
8,C[C@]12C=CC(=O)C=C1CC[C@@H]1[C@@H]2C(=O)C[C@@]2(C)[C@H]1CC[C@]2(O)C(=O)CO,inactive
9,CC[C@H](C)C(=O)O[C@H]1C[C@@H](C)C=C2C=C[C@H](C)[C@H](CC[C@@H]3C[C@@H](O)CC(=O)O3)[C@H]21,inactive
10,CN(C)c1ccc(C(=C2C=CC(=[N+](C)C)C=C2)c2ccc(N(C)C)cc2)cc1,3.98 µM (active)
11,Cc1nnc(NS(=O)(=O)c2ccc(N)cc2)s1,inactive
12,O=C(N[C@H](CO)[C@H](O)c1ccc([N+](=O)[O-])cc1)C(Cl)Cl,inactive
13,Cc1ccnc2c1NC(=O)c1cccnc1N2C1CC1,inactive
14,NNC(=O)c1ccncc1,inactive
